The record followed here is the supplement of paper PMC8728848.

The sample as a whole holds a higher share of the strongest signals than the screen did.

Common to all, as to assay: glycan array binding signal (z-score within array); higher = stronger binding
Holding throughout (conditions): glycan notation: IUPAC condensed, linker removed

The target of one experiment is Fuc(a1-2)Gal(b1-4)Glc. The method, boiled down:
(§1)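 The binding signal is a Z-score computed within each array and averaged over linkers. Arrays of the same protein sequence at different concentrations or buffers were also averaged together. Data originate from 3228 arrays in the Consortium for Functional Glycomics database, kept only where the protein sequence was available.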

In experiment [1] the target is Fuc(a1-2)Gal(b1-4)[Fuc(a1-3)]GlcNAc(b1-3)Gal(b1-4)[Fuc(a1-3)]GlcNAc. The method in brief: as §1
The target of a further experiment is Fuc(a1-2)GlcNAc. The method in brief:
as §1

The target in experiment [2] is Fuc(a1-2)[GalNAc(b1-3)]Gal. The method in brief:
as §1

Experiment [3] deals with Fuc(a1-3)[Gal(b1-4)]GlcNAc(b1-4)Gal(b1-4)[Fuc(a1-3)]GlcNAc. The method in brief: as §1
The next experiment addresses Fuc(b1-3)GlcNAc. The method in brief:
as §1

Another experiment concerns the target Gal(a1-3)Gal(b1-4)GlcNAc. The method in brief:
as §1

The target in experiment [4] is Gal(b1-3)[Fuc(a1-4)]GlcNAc. The method in brief: as §1
For experiment [5], the target named is Gal(b1-4)GalNAc(a1-3)[Fuc(a1-2)]Gal(b1-4)GlcNAc. The method in brief:
as §1

The next experiment has as its target Gal(b1-4)Glc6S. The method, boiled down:
as §1

For experiment [6], the target named is Gal(b1-4)GlcNAc(b1-2)Man(a1-3)[Gal(b1-4)GlcNAc(b1-2)Man(a1-6)]Man(b1-4)GlcNAc(b1-4)GlcNAc. The method in brief:
as §1

Experiment [7] addresses Gal(b1-4)GlcNAc(b1-6)[Gal(b1-3)]GalNAc. The method, boiled down: as §1
A further experiment addresses Gal3S(b1-4)Glc. The method, boiled down:
as §1

In the next experiment the target is Gal3S(b1-4)GlcNAc6S. The method, boiled down: as §1
For the next experiment, the target named is Gal3S6S(b1-4)GlcNAc6S. The method in brief:
as §1

The next experiment addresses Gal6S(b1-4)Glc6S. The method in brief:
as §1

The target in another experiment is GlcNAc(b1-3)Gal. The method in brief: as §1
The target of experiment [8] is Neu5Ac(a2-3)Gal(b1-4)[Fuc(a1-3)]GlcNAc(b1-3)Gal. The method, boiled down:
as §1

In experiment [9] the target is Neu5Ac(a2-3)Gal(b1-4)[Fuc(a1-3)]GlcNAc(b1-3)Gal(b1-4)[Fuc(a1-3)]GlcNAc(b1-3)Gal(b1-4)[Fuc(a1-3)]GlcNAc. The method, boiled down: as §1
In experiment [10] the target is Neu5Ac(a2-8)Neu5Ac(a2-8)Neu5Ac(a2-3)[GalNAc(b1-4)]Gal(b1-4)Glc. The method, boiled down:
as §1

The target in experiment [11] is Fuc(a1-2)Gal(b1-4)GlcNAc(b1-3)Gal(b1-4)GlcNAc. The method, boiled down: as §1
Experiment [12] deals with Fuc(a1-2)Gal(b1-4)[Fuc(a1-3)]GlcNAc. The method in brief: as §1
The target of experiment [13] is Fuc(a1-2)[GalNAc(a1-3)]Gal(b1-4)[Fuc(a1-3)]GlcNAc. The method in brief:
as §1

In experiment [14] the target is Fuc(a1-3)[Gal(b1-4)]GlcNAc(b1-4)Gal(b1-4)[Fuc(a1-3)]GlcNAc(b1-4)Gal(b1-4)[Fuc(a1-3)]GlcNAc. The method, boiled down:
as §1

A further experiment has as its target Gal(a1-3)GalNAc. The method, boiled down:
as §1

The target in experiment [15] is Gal(b1-3)GlcNAc(b1-3)Gal(b1-4)Glc. The method in brief:
as §1

Experiment [16] concerns the target Gal(b1-3)GlcNAc(b1-3)Gal(b1-4)GlcNAc. The method in brief:
as §1

The target in experiment [17] is Gal(b1-3)[Fuc(a1-4)]GlcNAc(b1-3)Gal(b1-4)[Fuc(a1-3)]GlcNAc. The method in brief:
as §1

For experiment [18], the target named is Gal(b1-3)[Neu5Ac(a2-6)]GalNAc. The method in brief:
as §1

For experiment [19], the target named is Gal(b1-3)[Neu5Ac(a2-6)]GlcNAc(b1-6)Gal(b1-4)Glc. The method, boiled down: as §1
The target in the next experiment is Gal(b1-4)GlcNAc. The method, boiled down:
as §1

The target of experiment [20] is Gal(b1-4)GlcNAc(b1-3)[Gal(b1-4)GlcNAc(b1-6)]GalNAc. The method in brief: as §1
The target in the next experiment is Gal3S(b1-3)GlcNAc. The method in brief: as §1
In a further experiment the target is Gal3S6S(b1-4)GlcNAc. The method, boiled down: as §1
The target in experiment [21] is GlcNAc(b1-3)Gal(b1-3)GalNAc. The method, boiled down: as §1
The target in experiment [22] is GlcNAc(b1-3)[GlcNAc(b1-6)]GlcNAc(b1-4)GlcNAc. The method, boiled down: as §1
In experiment [23] the target is Neu5Ac(a2-3)Gal(b1-3)GalNAc. The method in brief: as §1
Experiment [24] addresses Neu5Ac(a2-3)Gal(b1-3)GalNAc(b1-3)Gal(b1-4)GlcNAc. The method in brief:
as §1

Experiment [25] addresses Neu5Ac(a2-3)Gal(b1-3)[Fuc(a1-4)]GlcNAc(b1-3)Gal(b1-4)[Fuc(a1-3)]GlcNAc. The method in brief: as §1
Experiment [26] has as its target Neu5Ac(a2-3)Gal6S(b1-4)[Fuc(a1-3)]GlcNAc. The method in brief:
as §1

In experiment [27] the target is Neu5Ac(a2-3)[GalNAc(b1-4)]Gal(b1-4)Glc. The method in brief: as §1
The next experiment addresses Neu5Ac(a2-8)Neu5Ac. The method in brief: as §1

B1: DCIR (Homo sapiens), Q9UMR7 (protein)
chain: MTSEITYAEVRFKNEFKSSGINTASSAASKERTAPHKSNTGFPKLLCASLLIFFLLLAISFFIAFVIFFQKYSQLLEKKTTKELVHTTLECVKKNMPVEETAWSCCPKNWKSFSSNCYFISTESASWQDSEKDCARMEAHLLVINTQEEQDFIFQNLQEESAYFVGLSDPEGQRHWQWVDQTPYNESSTFWHPREPSDPNERCVVLNFRKSPKRWGWNDVNCLGPQRSVCEMMKIHL
With B1, the “glycan array binding signal (z-score)” value in the experiment with Fuc(a1-2)Gal(b1-4)Glc was -0.479; in [1], -0.367; with Fuc(a1-2)GlcNAc it was -0.484; in experiment [2] it was -0.31; in experiment [3], 0.076; with Fuc(b1-3)GlcNAc it was -0.551. The “glycan array binding signal (z-score)” value was 0.183 in the experiment with Gal(a1-3)Gal(b1-4)GlcNAc; -0.359 in experiment [4]; -0.129 in experiment [5]; 0.19 with Gal(b1-4)Glc6S; 4.96 in experiment [6]; -0.161 in experiment [7]. Besides, the “glycan array binding signal (z-score)” value with Gal3S(b1-4)Glc was -0.426; with Gal3S(b1-4)GlcNAc6S, 5.68; in the experiment with Gal3S6S(b1-4)GlcNAc6S it was 7.43; with Gal6S(b1-4)Glc6S, 4.52; in the experiment with GlcNAc(b1-3)Gal it was -0.245; in [8] it was -0.071. In addition, the “glycan array binding signal (z-score)” value in [9] was -0.372; in [10] it was -0.052.

B2: CTMLA2 (Anopheles gambiae), Q7Q7F8 (protein)
chain: MNLMITILIAVITVVRGDLSVPKTVDDILQQNPCLCPCKPFEEKEYFIPISRTSDWFGAVAYCHSVGMELAEVLNEDEARAMGEVIAEEESDSDDEFYWIGANDLGVQGTYRWALAGRPVLYSQWAAGEPNHARGENGQQPAERCVAVAMDKYEWNDFQCTQQKPFICQQFRKH
Consider B2, for which the “glycan array binding signal (z-score)” value is 0.14 with Fuc(a1-2)Gal(b1-4)Glc; -0.253 in [11]; -0.269 in experiment [12]; 0.192 in experiment [13]; -0.011 in [14]; 0.077 in the experiment with Gal(a1-3)GalNAc. In addition, the “glycan array binding signal (z-score)” value in [15] was 4.14; in experiment [16], -0.58; in [17], -0.224; in experiment [18], -0.277; in experiment [19] it was -0.49; in the experiment with Gal(b1-4)GlcNAc, -0.338. Besides, the “glycan array binding signal (z-score)” value in experiment [20] was 0.036; with Gal3S(b1-3)GlcNAc it was 1.6; in the experiment with Gal3S6S(b1-4)GlcNAc, 1.36; in [21] it was 1.18; in [22], 0.928; in experiment [23], -0.51. Besides, the “glycan array binding signal (z-score)” value in experiment [24] is 0.102; in experiment [25], -0.129; in [26], -0.274; in experiment [27], -0.435; with Neu5Ac(a2-8)Neu5Ac it was -0.246.
